# Records with an inconclusive call do not appear. Where a call stands in place of a potency, no number is given. Values without a mark were called inactive. Active and inactive are the calls of the source. Calls follow the shape of the dose curve; as a rule, active = well fitted curve in the direction sought with a large enough effect; inconclusive = small, poorly fitted or top-dose-only effect, or another doubt; inactive = no such curve, though single readings can be large; an effect the other way counts as inactive or inconclusive.
# How the values were obtained:
# [1] = Primary qHTS for inhibitors of La Crosse Virus (LACV) - induced cell death in SH-SY5Y cells (AID 1508616); also: potency is read from the fitted curve at half-maximal effect
# In short: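 Luminescent ATP readout (ATPLite 1step, 5 min room temperature) measured rescue from LACV-induced death after 6 days of infection at 0.01 MOI; normalized to infected DMSO wells and uninfected DMSO wells.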
# [2] = target: Calcium and integrin-binding protein 1 (Homo sapiens) (UniProt Q99828); assay: Validation qHTS for Identification of Calcium Integrin Binding protein 1 (CIB1) Competitor (AID 1508618)
# Chain of Calcium and integrin-binding protein 1 (Homo sapiens) (Q99828 whole entry, looked up): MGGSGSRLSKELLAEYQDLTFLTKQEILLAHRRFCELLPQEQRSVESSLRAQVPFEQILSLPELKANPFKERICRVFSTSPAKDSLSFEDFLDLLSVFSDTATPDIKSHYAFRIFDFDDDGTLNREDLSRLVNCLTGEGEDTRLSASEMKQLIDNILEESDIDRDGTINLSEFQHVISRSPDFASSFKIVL
# In short: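 In this qHTS validation, the LOPAC set (up to 114 uM) was tested for blocking CIB1 binding to a fluorescein-tagged alphaIIb peptide, with FP detection at 480/540 nm.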
# [3] = Primary qHTS for small molecule stabilizers of the endoplasmic reticulum resident proteome: Secreted ER Calcium Modulated Protein (SERCaMP) assay (AID 1508630)
# In short: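 GLuc-SERCaMP-expressing SH-SY5Y cells, pretreated 16 h with compound, are challenged with thapsigargin to empty ER calcium stores; after 4 h, coelenterazine is added directly to the medium and luminescence is imaged.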
# [4] = Counterscreen qHTS for small molecule stabilizers of the endoplasmic reticulum resident proteome: GLuc-NoTag assay (AID 1508627);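 also: SH-SY5Y cells given compound then 100 nM thapsigargin to empty ER calcium; series mostly up to about 76 µM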
# In short: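 SH-SY5Y cells stably expressing constitutively secreted GLuc without SERCaMP tag, exposed to compound for 19 hr, then to 100 nM thapsigargin for 4 hr at 37C. Medium luciferase was read by coelenterazine luminescence without lysis.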
# [5] = Confirmatory qHTS for small molecule stabilizers of the endoplasmic reticulum resident proteome: Secreted ER Calcium Modulated Protein (SERCaMP) assay (AID 1508628); also: potency is read from the fitted curve at half-maximal effect; nearly all actives have a fitted effect of over 40% in size
# In short: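 We seeded SH-SY5Y-GLuc-SERCaMP cells, added compounds (three concentrations in the primary run, eleven up to 76.6 uM in confirmation), incubated 16 h, depleted ER calcium with thapsigargin, and read luciferase 4 h later.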
# [6] = Cell Viability qHTS for small molecule stabilizers of the endoplasmic reticulum resident proteome (AID 1508629); conditions: cell viability counter-screen, 100 nM thapsigargin for final 4 h;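 also: human SH-SY5Y neuroblastoma cells carrying the GLuc-SERCaMP reporter; compound exposure about 46 h in total before the viability read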
compound,measurement,setting,value
CC(C)(O)[C@@H]1C2OC(=O)[C@@H]1[C@]1(O)C[C@H]3O[C@]34C(=O)O[C@H]2[C@]14C (tested in a mixture with another compound),Potency,[1],inactive
same,Potency,[2],inactive
same,outcome,[3],inactive
CCCC[N+]1(C)C2CC(OC(=O)[C@H](CO)c3ccccc3)CC1C1OC12 (stereo partly drawn),Potency,[1],inactive
same,Potency,[2],inactive
CN1C2CCC1CC(OC(c1ccccc1)c1ccccc1N)C2 (stereo not drawn),Potency,[1],inactive
same,Potency,[2],inactive
same,outcome,[4],inactive
same,Potency,[5],31.6 µM (active)
NC(=O)COc1c(F)cc(SCCNS(=O)(=O)c2ccccc2)cc1F,Potency,[1],inactive
same,Potency,[2],inactive
CC(C)NP(=O)(NC(C)C)OP(=O)(NC(C)C)NC(C)C,Potency,[1],inactive
same,Potency,[2],inactive
same,outcome,[3],inactive
CC(N)Cc1c[nH]c2ccc(OCc3cccs3)cc12 (stereo not drawn),Potency,[1],inactive
CCCCCCC(C)(C)c1ccc([C@@H]2C[C@H](O)CC[C@H]2CCCO)c(O)c1,Potency,[1],inactive
C[N+]1(C)C2CCC1CC(OC(=O)c1c[nH]c3ccccc13)C2 (stereo not drawn),Potency,[1],inactive
CN1CCc2cc(O)cc3c2[C@H]1Cc1ccc(O)c(O)c1-3,Potency,[1],3.98 µM (active)
same,Potency,[2],inactive
C=CCN1C[C@@H](C)N([C@H](c2ccc(C(=O)N(CC)CC)cc2)c2cccc(OC)c2)C[C@@H]1C,Potency,[1],inactive
CCS(=O)(=O)Nc1cccc(C(=C2CCCCC2)c2cnc[nH]2)c1,Potency,[1],inactive
same,Potency,[2],inactive
same,outcome,[3],inactive
NC(N)=NOCC[C@H](N)C(=O)O,Potency,[1],inactive
same,Potency,[2],inactive
same,outcome,[3],inactive
Clc1ccc(N2CC3CCC(C2)N3)nn1,Potency,[1],inactive
same,Potency,[2],inactive
same,outcome,[4],inactive
same,max response,[6],-7.5%
c1ccc2cc(CC3=NCCN3)ccc2c1,Potency,[1],inactive
same,Potency,[2],inactive
C[C@]12Cc3cn4c(nc3C=C1CCC1C2CC[C@@]2(C)[C@H]1CC[C@@]2(O)C#N)nc1ccccc14 (stereo partly drawn),Potency,[1],inactive
same,Potency,[2],inactive
same,outcome,[3],inactive
O=S1(=O)N(CCN2CC=C(c3c[nH]c4cc(F)ccc34)CC2)c2cccc3c2N1CCC3,Potency,[1],inactive
same,Potency,[2],inactive
same,outcome,[3],inactive
N=C(N)c1ccc(CS(=O)(=O)F)cc1,Potency,[1],inactive
same,Potency,[2],inactive
same,outcome,[3],inactive
NCC(CP(=O)(O)O)c1ccc(Cl)cc1 (stereo not drawn),Potency,[1],inactive
same,Potency,[2],inactive
same,outcome,[3],inactive
OCc1cnc[nH]1,Potency,[1],inactive
same,Potency,[2],inactive
same,outcome,[3],inactive
CN1CC[C@@]2(C)c3cc(O)ccc3N(C)C12 (stereo partly drawn),Potency,[1],inactive
same,Potency,[2],inactive
same,outcome,[3],inactive
C[N+]1(C)CCN(c2ccccc2)CC1,Potency,[1],inactive
same,Potency,[2],inactive
same,outcome,[3],inactive
